In PubChem BioAssay (NCI):
The panel holds about 79,000 compounds, 15% with a hit somewhere; the sample as a whole holds those more often. The source made the active and inactive calls. No stated cut-off is given here; in the data, active means growth inhibition above about 70%; inactive means the rest.

Experiments:
[1] = NCI Yeast Anticancer Drug Screen. Data for the rad52 strain (AID 147);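 further: 0% = growth of vehicle-treated control cultures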; conditions: S. cerevisiae rad52 mutant growth inhibition, active compounds read high
How it was run: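 Yeast strain carrying a DNA damage repair alteration was exposed to test compounds. Growth inhibition was measured relative to vehicle-treated controls.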

[2] = NCI Yeast Anticancer Drug Screen. Data for the wt1 strain (AID 149);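 further: 0% = growth of vehicle-treated wt1 cultures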; conditions: S. cerevisiae wt1 strain (SPY 50644) growth inhibition, active compounds read high
How it was run: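 Readout: yeast growth inhibition, normalised to vehicle controls, in the wt1 strain exposed to test compounds.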

[3] = NCI Yeast Anticancer Drug Screen. Data for the mgt1 strain (AID 153); conditions: S. cerevisiae mgt1 mutant growth inhibition, active compounds read high
How it was run: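 Yeast mgt1 strain (DNA repair/cell-cycle alteration panel) exposed to compounds; growth inhibition measured relative to vehicle-treated controls.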

[4] = NCI Yeast Anticancer Drug Screen. Data for the rad50 strain (AID 155);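 further: 0% = growth of vehicle-only cultures of the same strain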; conditions: S. cerevisiae rad50 strain growth inhibition, active compounds read high
How it was run: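 Compounds were tested on a yeast strain with an engineered DNA damage repair alteration; the reported value is growth inhibition normalised to vehicle treatment.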

[5] = NCI Yeast Anticancer Drug Screen. Data for the mec2-1 strain (AID 157); conditions: S. cerevisiae mec2-1 strain, active compounds read high
How it was run: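 mec2-1 yeast strain, carrying an alteration in DNA damage repair or cell cycle control, was exposed to compounds; growth inhibition was measured relative to vehicle-treated controls.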

[6] = NCI Yeast Anticancer Drug Screen. Data for the rad14 strain (AID 159);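 further: 0% = growth of vehicle-treated control cultures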; conditions: S. cerevisiae rad14 strain growth inhibition, active compounds read high
How it was run: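 Compound-treated yeast with a defined DNA-repair lesion; growth inhibition normalised to vehicle-treated cultures.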

[7] = NCI Yeast Anticancer Drug Screen. Data for the sgs1 mgt1 strain (AID 161);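 further: 0% = growth of cultures given vehicle only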; conditions: S. cerevisiae sgs1 mgt1 strain, active compounds read high
How it was run: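 Compounds are added to genetically altered yeast, and growth is compared with cultures given vehicle alone to give percent inhibition.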

[8] = NCI Yeast Anticancer Drug Screen. Data for the CLN2oe strain (AID 163);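 further: 0% = growth of vehicle-only control cultures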; conditions: S. cerevisiae CLN2oe strain, active compounds read high
How it was run: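 Yeast cells carrying a defined cell-cycle control alteration were exposed to test compounds. Growth inhibition was scored against vehicle-treated control cultures.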

[9] = NCI Yeast Anticancer Drug Screen. Data for the cln2 rad14 strain (AID 165);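 further: 0% = growth equal to vehicle treated cultures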; conditions: S. cerevisiae cln2 rad14 strain, active compounds read high
How it was run: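 Yeast carrying cln2 and rad14 alterations (cell cycle control and DNA damage repair) were exposed to compounds. Growth inhibition was measured against vehicle-treated controls.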

[10] = NCI Yeast Anticancer Drug Screen. Data for the bub3 strain (AID 167); conditions: S. cerevisiae bub3 mutant strain, active compounds read high
How it was run: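 Growth of a checkpoint-deficient yeast mutant is measured after compound exposure. Values represent inhibition relative to vehicle.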

[11] = NCI Yeast Anticancer Drug Screen. Data for the wt2 strain (AID 169);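 further: 0% = growth of vehicle-treated yeast cultures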; conditions: S. cerevisiae wt2 strain growth inhibition, active compounds read high
How it was run: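 Yeast cells were exposed to test compounds, and growth inhibition was measured relative to vehicle-treated controls.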

[12] = NCI Yeast Anticancer Drug Screen. Data for the mlh1 strain (AID 171);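 further: 0% = growth of vehicle-treated control cultures of the same strain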; conditions: S. cerevisiae mlh1 strain growth inhibition, active compounds read high
How it was run: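 Yeast carrying a defined genetic alteration in DNA damage repair or cell cycle control were exposed to test compounds. Growth inhibition was measured relative to vehicle-treated controls.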

[13] = NCI Yeast Anticancer Drug Screen. Data for the sgs1 strain (AID 173);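 further: 0% = growth of vehicle-only control cultures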; conditions: S. cerevisiae sgs1 mutant, active compounds read high
How it was run: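 Yeast mutant strains carrying defined defects in DNA damage repair or cell cycle control were exposed to test compounds. Growth inhibition was scored against vehicle-treated controls.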

[14] = NCI Yeast Anticancer Drug Screen. Data for the mlh1 rad18 strain (AID 175); conditions: S. cerevisiae mlh1 rad18 strain growth inhibition, active compounds read high
How it was run: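 Growth inhibition of the yeast strain was measured after compound exposure and expressed relative to vehicle-treated controls. The strain carries defined defects in DNA damage repair.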

[15] = NCI Yeast Anticancer Drug Screen. Data for the rad18 strain (AID 177); conditions: S. cerevisiae rad18 mutant growth inhibition, active compounds read high
How it was run: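 Yeast carrying a defined DNA damage repair alteration were exposed to compounds. Growth inhibition was expressed relative to vehicle-treated controls.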

[16] = NCI Yeast Anticancer Drug Screen. Data for the rad50EPP+ strain (AID 151);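 further: 0% = growth of vehicle-treated control cultures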; conditions: S. cerevisiae rad50 mutant strain, active compounds read high
How it was run: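 Yeast strain carrying rad50 alteration (rad50EPP+) exposed to compounds; growth inhibition measured relative to vehicle-treated controls.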

[17] = at 5.0 µM (retest, dose inferred, filed as 0.5)
[18] = at 50.0 µM (retest, dose inferred, filed as 5.0)

Measured: growth inhibition

CC(=O)OCC1OC2OC(=O)NC2C(OC(C)=O)C1OC(C)=O (stereo unspecified)
inactive: [1]; at 1.2 µM -3% | [1]; at 3.7 µM -1% | [1]; at 11.0 µM 0% | [1]; at 33.0 µM 1% | [1]; at 100.0 µM -3% | [2]; at 1.2 µM -3% | [2]; at 3.7 µM -3% | [2]; at 11.0 µM -2% | [2]; at 33.0 µM -2% | [2]; at 100.0 µM -1% | [3]; at 1.2 µM -1% | [3]; at 3.7 µM -1% | [3]; at 11.0 µM 1% | [3]; at 33.0 µM -4% | [3]; at 100.0 µM -35% | [4]; at 1.2 µM -5% | [4]; at 3.7 µM -1% | [4]; [17] 5% | [4]; at 11.0 µM 0% | [4]; at 33.0 µM -1% | [4]; [18] -1% | [4]; at 50.0 µM 5.15% | [4]; at 100.0 µM 0% | [5]; at 1.2 µM -2% | [5]; at 3.7 µM -2% | [5]; [17] -7% | [5]; at 11.0 µM -1% | [5]; at 33.0 µM -1% | [5]; [18] 3% | [5]; at 50.0 µM 10.9% | [5]; at 100.0 µM 0% | [6]; at 1.2 µM -2% | [6]; at 3.7 µM -1% | [6]; at 11.0 µM -3% | [6]; at 33.0 µM 2% | [6]; at 100.0 µM 2% | [7]; [17] 2% | [7]; [18] 15% | [7]; at 50.0 µM -17.1% | [8]; at 1.2 µM -3% | [8]; at 3.7 µM 2% | [8]; at 11.0 µM -1% | [8]; at 33.0 µM -4% | [8]; at 100.0 µM 0% | [9]; [17] -21% | [9]; [18] 44% | [9]; at 50.0 µM -15.3% | [10]; at 1.2 µM 13% | [10]; at 3.7 µM 2% | [10]; [17] 3% | [10]; at 11.0 µM -2% | [10]; at 33.0 µM 1% | [10]; [18] 3% | [10]; at 50.0 µM -9.2% | [10]; at 100.0 µM -4% | [11]; at 1.2 µM -3% | [11]; at 3.7 µM -3% | [11]; at 11.0 µM -3% | [11]; at 33.0 µM -4% | [11]; at 100.0 µM -1% | [12]; at 1.2 µM -2% | [12]; at 3.7 µM -3% | [12]; at 11.0 µM -2% | [12]; at 33.0 µM -1% | [12]; at 100.0 µM 0% | [13]; at 1.2 µM -3% | [13]; at 3.7 µM -3% | [13]; at 11.0 µM -2% | [13]; at 33.0 µM -1% | [13]; at 100.0 µM 0% | [14]; [17] -9% | [14]; [18] 5% | [14]; at 50.0 µM -7.3% | [15]; at 1.2 µM -3% | [15]; at 3.7 µM -1% | [15]; at 11.0 µM 0% | [15]; at 33.0 µM -3% | [15]; at 100.0 µM -2%

O=C1C(Br)=C(c2ccccc2)O/C1=C/C(=O)c1ccc(Br)cc1
active: [1]; at 100.0 µM 75% | [3]; at 100.0 µM 88% | [5]; at 100.0 µM 92% | [6]; at 100.0 µM 96% | [10]; at 100.0 µM 84% | [13]; at 100.0 µM 94% | [15]; at 100.0 µM 79%
inactive: [1]; at 1.2 µM 2% | [1]; at 3.7 µM 6% | [1]; at 11.0 µM 12% | [1]; at 33.0 µM 26% | [2]; at 1.2 µM 3% | [2]; at 3.7 µM 5% | [2]; at 11.0 µM 10% | [2]; at 33.0 µM 16% | [2]; at 100.0 µM 44% | [3]; at 1.2 µM 2% | [3]; at 3.7 µM 5% | [3]; at 11.0 µM 10% | [3]; at 33.0 µM 36% | [4]; at 1.2 µM 4% | [4]; at 3.7 µM 5% | [4]; [17] -21% | [4]; at 11.0 µM 11% | [4]; at 33.0 µM 18% | [4]; [18] 34% | [4]; at 50.0 µM 24.2% | [4]; at 100.0 µM 49% | [5]; at 1.2 µM -1% | [5]; at 3.7 µM 5% | [5]; [17] -6% | [5]; at 11.0 µM 8% | [5]; at 33.0 µM 20% | [5]; [18] 25% | [5]; at 50.0 µM 21.1% | [6]; at 1.2 µM 3% | [6]; at 3.7 µM 6% | [6]; at 11.0 µM 13% | [6]; at 33.0 µM 28% | [7]; [17] -7% | [7]; [18] 39% | [7]; at 50.0 µM 53.9% | [8]; at 1.2 µM 1% | [8]; at 3.7 µM 1% | [8]; at 11.0 µM 4% | [8]; at 33.0 µM 9% | [8]; at 100.0 µM 18% | [9]; [17] -13% | [9]; [18] 12% | [9]; at 50.0 µM 29.7% | [10]; at 1.2 µM -2% | [10]; at 3.7 µM -2% | [10]; [17] -16% | [10]; at 11.0 µM -1% | [10]; at 33.0 µM 6% | [10]; [18] 21% | [10]; at 50.0 µM 15.4% | [11]; at 1.2 µM 1% | [11]; at 3.7 µM 3% | [11]; at 11.0 µM 7% | [11]; at 33.0 µM 31% | [11]; at 100.0 µM 69% | [13]; at 1.2 µM 1% | [13]; at 3.7 µM 5% | [13]; at 11.0 µM 15% | [13]; at 33.0 µM 37% | [14]; [17] -16% | [14]; [18] 62% | [14]; at 50.0 µM 52.6% | [15]; at 1.2 µM 2% | [15]; at 3.7 µM 3% | [15]; at 11.0 µM 13% | [15]; at 33.0 µM 25%

O=C1C=C(N2CCN(c3ccccn3)CC2)C(=O)c2c(O)ccc(O)c21
inactive: [1]; at 1.2 µM 3% | [1]; at 3.7 µM 8% | [1]; at 11.0 µM 19% | [1]; at 33.0 µM 33% | [1]; at 100.0 µM 45% | [2]; at 1.2 µM 10% | [2]; at 3.7 µM 13% | [2]; at 11.0 µM 15% | [2]; at 33.0 µM 21% | [2]; at 100.0 µM 26% | [16]; at 1.2 µM -4% | [16]; at 3.7 µM -3% | [16]; at 11.0 µM 4% | [16]; at 33.0 µM 17% | [16]; at 100.0 µM 26% | [4]; at 1.2 µM -3% | [4]; at 3.7 µM -8% | [4]; [17] 28% | [4]; at 11.0 µM 0% | [4]; at 33.0 µM 37% | [4]; at 100.0 µM 55% | [5]; at 1.2 µM 7% | [5]; at 3.7 µM 8% | [5]; [17] -17% | [5]; at 11.0 µM 10% | [5]; at 33.0 µM 19% | [5]; at 50.0 µM 65.2%
active: [4]; [18] 94% | [4]; at 50.0 µM 84.5% | [5]; [18] 84%
